Results on 40 compounds are retold here after PubChem BioAssay (NCI).

The panel holds about 79,000 compounds, 15% with a hit somewhere; the sample as a whole holds those more often. A number with no mark means an inactive call. Rule as the data show it: active = growth inhibition above about 70%; inactive = the rest.

The nature of the assay: NCI Yeast Anticancer Drug Screen. Data for the mlh1 rad18 strain (AID 175). Particulars: S. cerevisiae mlh1 rad18 strain growth inhibition; at 50.0 µM; hits give high values. Summed up:
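Growth inhibition of the yeast strain was measured after compound exposure and expressed relative to vehicle-treated controls. The strain carries defined defects in DNA damage repair.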
As for `CC(C)(CCCOc1ccccc1)NC(=O)c1ccccc1`, the growth inhibition was 6.15%. As to `CCCOC(=O)C(O)Cc1ccccc1` (stereo not given), the growth inhibition was -34.3%.

`[O-][N+]1=CCCC1`: the growth inhibition was -16.4%.

With `Oc1c(Cl)cc(Cl)cc1C=Nc1cc(C(F)(F)F)ccc1N1CCc2ccccc2C1`, the growth inhibition is 39.6%. Regarding `CSC(=S)Nc1nc2ccc(C)cc2s1`, the growth inhibition is -14.8%. In the case of `O=C1CSC(/C(=C\c2ccc(Cl)cc2)c2nc3ccccc3[nH]2)=N1`, the growth inhibition is 4.3%. The value for `O=c1c2ccccc2c(=O)c2c1ccc1[nH]c3ccccc3sc12` was -6.6%; that for `CCNC(=S)NNC(=O)c1ccc(N=NN(C)C)cc1` was 10.9%.

In the case of `CCOc1ccc2nc(NC(=O)C(=O)C(C(=O)c3ccccc3-c3ccccc3)C3OC(=O)c4ccccc43)sc2c1` (stereo not given), the growth inhibition was -28.6%.

In the case of `Cc1cccc(C)c1NC(=O)C(=O)CC(=O)/C=C/c1ccccc1`, the growth inhibition is -28.7%. Regarding `COc1ccc(C(=O)O[C@H]2[C@@H]3C=CO[C@@H](OC4OC(CO)C(O)C(O)C4O)[C@@H]3[C@@]3(CO)O[C@@H]23)cc1O` (stereo not given in full), the growth inhibition is 38.6%. Consider `COc1ccc2[nH]c(Br)c(CCNC(C)=O)c2c1`, for which the growth inhibition was -31.9%. Turning to `O=C(Nc1ccccc1)Oc1ccccc1C1CCCCC1`, the growth inhibition is -20%. With `O=C(Nc1cccc(O)c1)c1ccc([N+](=O)[O-])cc1`, the growth inhibition is 23.4%. On to `C/C(N=NC(=S)N1CCCCC1)=C1\C=CC=CN1O`, for which the growth inhibition was 22.1%. Regarding `CCOC(=O)C(Cc1ccc(O)cc1)NC(=O)c1cc2c(cn1)[nH]c1ccccc12` (stereo not given), the growth inhibition was 4.65%. The value for `CC/C(=C\c1ccccc1OC)c1ccncc1` was 1.55%. Consider `CN(C)Cc1cc(C(C)(C)CC(C)(C)C)cc(Br)c1O`, for which the growth inhibition was 26.9%.

For `CC(=O)Nc1cccnc1`, the growth inhibition is -2.45%. As to `CCOC(=O)NC(=O)c1cn(CCN2CCN(C(=O)CCCCCCCCCCNc3ncnc4nc[nH]c34)CC2)c(=O)[nH]c1=O`, the growth inhibition is -14.2%. Consider `COCCOCOCCCC#C[Si](C)(C)C`, for which the growth inhibition was -19.4%.

Consider `O=C1/C(=C/c2ccccc2)CN(C(=O)OCC(Cl)(Cl)Cl)C/C1=C\c1ccccc1`, for which the growth inhibition was -57.7%.

`N#Cc1ccccc1OCCCCOc1ccccc1C#N`: the growth inhibition is 16.1%. On to `O=[N+]([O-])c1ccc(C2ON2c2ccccc2)cc1` (stereo not given) (tested in a mixture with another compound), for which the growth inhibition was 25.6%. Consider `CNC(=O)NS(=O)(=O)c1cccc([N+](=O)[O-])c1`, for which the growth inhibition was -17.3%. In the case of `NC(Cc1ccc(O)c(O)c1)P(=O)(O)O` (stereo not given), the growth inhibition was -27.8%.

Take `CN(CCCCl)Cc1ccccc1`: the growth inhibition is -7.55%. As for `COC(=O)C1CCC(=O)C(Sc2ccccc2)C1` (stereo not given), the growth inhibition is 28.4%. Consider `O=c1c2cc(S(=O)(=O)Nc3ccc(Cl)cc3Cl)ccc2ncn1NS(=O)(=O)c1cccc2ccccc12`, for which the growth inhibition is 14.9%. As to `CC(=O)OC(C[N+]1(C)CCCCCC1)C[N+]1(C)CCCCCC1`, the growth inhibition was -11.2%. The value for `Nc1nc(N)c2nc(-c3ccc(N(CCO)CCO)cc3)c(N)nc2n1` was -15.9%; that for `Cc1ccc2c(c1)SC(c1cc3c(cc1Br)OCO3)S2` (stereo not given) was -18.4%; that for `O=C(Nc1cc(Cl)ccc1Cl)Oc1c(Cl)cc(Cl)c(Cl)c1[N+](=O)[O-]` was 15.8%. The value for `CSC(=NCCCCN=C(NS(=O)(=O)c1ccc(Cl)cc1)SC)NS(=O)(=O)c1ccc(Cl)cc1` was -11.2%; that for `CSC(C1c2ccccc2N(C)C2=NC(=O)N(C)C(=O)C21Cl)S(=O)(=O)c1ccc(C)cc1` (stereo not given) was 51.3%; that for `CCC(C(O)C(C)C)[N+](=O)[O-]` (stereo not given) was 3.3%. On to `COc1ccc(C(Cc2cc(OC)c(OC)cc2Br)NC=O)cc1OC` (stereo not given), for which the growth inhibition is 31.4%. `CCOC(=O)CCc1ccc(NC(=O)/C=C/c2ccc([N+](=O)[O-])o2)cc1`: the growth inhibition is 36.7%. Take `O=C1CSC(/C(=C/c2ccccc2)c2nc3ccccc3[nH]2)=N1`: the growth inhibition was -0.25%. Regarding `CC1(C(=O)O)CCCC1C(CCC(=O)O)C(=O)O` (stereo not given), the growth inhibition is -35.1%.
